In the supplement of paper PMC11417369:
± gives the standard deviation of the averaged measurements. The full ranking holds about 25,000 sequences; the median of “ln(normalized median fluorescence intensity)” is about 10, and the highest 2% start at about 12. For the sample, the highest values were picked, then their nearest neighbours and some sequences at random.

System: PfAP2-G AP2 domain (GST-tagged)
Assay: gcPBM binding intensity (ln(normalized median fluorescence intensity)); higher = stronger DNA binding
Summary of the method: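 For binding intensity, the highest Masliner-normalised natural-log median intensity across replicate spots of either probe orientation was taken. Protein bound to the array was stained with Alexa488 anti-GST antibody and scanned at 488 nm. The protein, GST-tagged P. falciparum DNA-binding domains from E. coli at about 25 μg on average, had been applied for 1 h to an Agilent 4 × 180k array of primer-extended double-stranded 36-bp intergenic genomic probes and negative controls.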

Sequence | gcPBM binding intensity (ln)
TACATAAACATTTATACACACATTATGTATACATAT [CACACA_site405] | 10.04 ± 0.035
TATATAATATATATATGTACACATATACATTTTTAT [XGTACX_site2832] | 11.5 ± 0.97
CTATTTTTTGTATAAACATGCATATAGTAGATATGG [TGCATGCA_site670] | 10.1 ± 0.23
TTTTTTATTAAAAGTAGTACACATGAAAAAAAAAAA [XGTACX_site5524] | 11.8 ± 1
ATATATGTGTATGTATGTACTTATATTTTTTTTTAT [XGTACX_site1733] | 11.2 ± 0.78
AATAATTATAAAAAATGTACAAAAAAAAAAAAAAAA [XGTACX_site3681] | 10.5 ± 0.83
CCTTTCTATTGAAAATGTACATATATATTATTATAT [XGTACX_site5527] | 11.1 ± 0.71
TATTTTTTTAAAATAGGTACACAATCAAACATTTAT [XGTACX_site8785] | 11.4 ± 0.97
TTTATGGAATAATCACGTACACACAAGAAAAAAAAA [XGTACX_site985] | 11.4 ± 0.91
CACACCCACAAAAACACACACAAAGGTGTTCTTATA [CACACA_site1293] | 10 ± 0.13
AAGTATAAATAAAGGCGTACACATGTAAATTATATT [XGTACX_site126] | 11.7 ± 1.1
TCTTTTAAACAGTACACACACACATATATATATATA [CACACA_site924] | 11.2 ± 0.69
TTCCTTTGTCCTAACTGTACTCAAATTTATTAGTGG [XGTACX_site226] | 11.8 ± 0.75
CCATTTACAAAAAGGAGTACACAAATATATGTTTAA [XGTACX_site649] | 11.6 ± 0.93
TAGTATAAAATTATGTGTACACAAATATAACTTTTC [XGTACX_site5971] | 11.6 ± 0.78
AAAAAAAAAAAAAACACACAGAAATATATATATATT [CACACA_site832] | 9.82 ± 0.33
AGAATTAAAATAATACGTACACACATGTATAATACA [XGTACX_site1878] | 11.5 ± 0.82
CCAACATTTTTTAGAAGTACATTTTTATATTTATTA [XGTACX_site5179] | 11.3 ± 0.83
AATAGTTATTCCAGGTGTACATAACATATAATTTAC [XGTACX_site1340] | 11.5 ± 0.95

Sequence | gcPBM binding intensity (ln)
TTTTGTTTTGTTTTGTTTTGTTTTGTTTTATTTTAT [GTGCAC_negctrl_site383] | 9.86 ± 0.27
ATAAATTTTTAAACAGCACACATAAATATAATATAT [CACACA_site8691] | 10.06 ± 0.064
TAACAATAACTTTATACACACATAATATAAATATAT [CACACA_site7635] | 9.87 ± 0.014
ATAATCACAAATAATTGTACATTTTGTTATATATAT [XGTACX_site7704] | 10.8 ± 0.45
TATTCCCCCAAACACACACACACACCCACATACCAC [CACACA_site2304] | 11.1 ± 0.78
TTTTGGATGAACAGTACATGCAAAAACAAACTTGTA [TGCATGCA_site16] | 10.8 ± 0.37
ATGGATAATAATAAGTGTACACATATATTTAGAAGA [XGTACX_site244] | 11.8 ± 0.86
TTTTCCTTTCACAATGGTACACAAATATACATGCAA [XGTACX_site7244] | 11.2 ± 0.8
TATTTTAACATTAGGTGTACATACAAAAATAAAAAT [XGTACX_site8577] | 11.6 ± 0.93
GAACGTATCATGTGTACACACAAATTGTTTTTTTTT [CACACA_site2020] | 11.7 ± 0.91
TGTATAGTCTAAAGTTGTACAAAAAAAAAAAAAAAA [XGTACX_site5764] | 11.3 ± 1
TTTTATTATTAAACATGTACCCATATTATTGTTATG [XGTACX_site5563] | 11.2 ± 0.56
TTTTTTTGCGCGGGAAGAATAAAATTTATAGAATAT [TGCATGCA_negctrl_site306] | 10.4 ± 0.36
ACAATATGCAAAAAGTGTACACATTCATTTATATAA [XGTACX_site1061] | 11.7 ± 0.86
ATAAAAATAAAAAGATGTACGTATTTTTTTTTTTTT [XGTACX_site5329] | 11.6 ± 0.91
TTTATTTTGATTTAATGTACAAATAGTAAAACAAAA [XGTACX_site4789] | 10.9 ± 0.49
TACACCCACCCACATACACACACATACACATATATA [CACACA_site8503] | 10.3 ± 0.35
TTTTTTTTAAAACTATGTACGTAAAAATTGTAGTTT [XGTACX_site2302] | 11.7 ± 0.91
ATATTAATATACATATGTACATATATATATATATAT [XGTACX_site7425] | 11.2 ± 0.62

Sequence | gcPBM binding intensity (ln)
TATAAATACATACGTACACACAAATATTAAAATATA [CACACA_site5129] | 11.5 ± 0.87
TTATAATTTTTCTATTGTACATTTAATAATATATAT [XGTACX_site7326] | 10.9 ± 0.47
TTATAAAAATACAGTTAACACACATGTGTATATATA [CACACA_site9257] | 10.4 ± 0.25
TTTTTTATGAGGTGGTGTACTTTTTTTTTTTTCTTT [XGTACX_site8550] | 11.7 ± 0.97
ATATATTTATATAGGTGTACATATTTTGCTATTCAA [XGTACX_site5199] | 11.6 ± 0.77
AGGAGGTCAGTTCACAGTACCCAGAAACTCTACGAG [XGTACX_site2006] | 11.1 ± 0.73
GAACCGTGCAAATGTTGTACACTTTAAAAATATTCT [XGTACX_site4488] | 11.6 ± 0.84
AATAATATATTTAGGGGTACATAATAATATATTTTA [XGTACX_site8366] | 11.6 ± 1.1
TATATATTCATGTGTACACACAAAAAAAAATAAAGT [CACACA_site2207] | 11.7 ± 0.9
CATAAAATTGTATTTTGTACACATTTTGTATACATT [XGTACX_site5705] | 11.4 ± 0.82
TATAATAATACGTATTGTACTATTAGGTTAATTCGT [XGTACX_site264] | 11.1 ± 0.66
GTATATATATATAAAAGTACATGTTATGAAAAAAAA [XGTACX_site5410] | 11.3 ± 0.81
TTTCACACTATTTCATGTACACATAAAATTATATAT [XGTACX_site8692] | 11.4 ± 0.94
ATTTGTGTATATTAGAGTACATAAAATTAGAGGAAC [XGTACX_site1654] | 11.6 ± 0.92
AAAAGAACAATGAAGTGTACTAATAATTATTTATGT [XGTACX_site6649] | 11.3 ± 0.79
GATAAAGTAAAAATATGTACATATATATTTTAAGTT [XGTACX_site6439] | 11.4 ± 0.78
CTTTATATATAGTGTACACATTAAACAAATCTCAAT [CACACA_site5845] | 11.6 ± 1
ATGACTTACATATATAGTACTTTGTTTTGGAGTTGC [XGTACX_site94] | 10.8 ± 0.45
AGGTGAGCTCAGACTACACACACAAAGAAAAAAATA [CACACA_site8439] | 10.2 ± 0.28
